Assay results taken from the supplement of paper PMC8728848.
This excerpt belongs to a sample that is enriched for the strongest signals.

Assays:
Assay in all cases: glycan array binding signal (z-score within array); higher = stronger binding
Conditions in all cases: glycan notation: IUPAC condensed, linker removed
[1] = target: Fuc(a1-2)Gal(b1-3)GalNAc
Procedure, shortened: (§1)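 Negative Z-scores can be read as non-binding. The Z-score is calculated within each array and then averaged across arrays of one protein sequence at different concentrations or buffers and across linkers. Arrays, 3228 in all, were curated from the Consortium for Functional Glycomics database and kept only where the protein sequence was available.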

[2] = target: Fuc(a1-2)[Gal(a1-3)]Gal(b1-4)Glc
Procedure, shortened: as §1

[3] = target: Fuc(a1-2)[GalNAc(a1-3)]Gal
Procedure, shortened: as §1

[4] = target: Fuc(a1-2)[GalNAc(b1-3)]Gal
Procedure, shortened: as §1

[5] = target: Fuc(a1-3)GlcNAc
Procedure, shortened: as §1

[6] = target: Gal(a1-2)Gal
Procedure, shortened: as §1

[7] = target: Gal(b1-3)[Fuc(a1-4)]GlcNAc(b1-3)Gal(b1-4)GlcNAc
Procedure, shortened: as §1

[8] = target: Gal(b1-4)GlcNAc
Procedure, shortened: as §1

[9] = target: Gal(b1-4)GlcNAc(b1-3)Gal(b1-4)Glc
Procedure, shortened: as §1

[10] = target: Gal(b1-4)GlcNAc(b1-3)Gal(b1-4)GlcNAc
Procedure, shortened: as §1

[11] = target: Gal4S6S(b1-4)GlcNAc
Procedure, shortened: as §1

[12] = target: Gal6S(b1-4)Glc
Procedure, shortened: as §1

[13] = target: Gal6S(b1-4)GlcNAc
Procedure, shortened: as §1

[14] = target: GlcNAc(b1-3)Gal(b1-4)Glc
Procedure, shortened: as §1

[15] = target: Man(a1-2)Man(a1-3)[Man(a1-2)Man(a1-6)]Man
Procedure, shortened: as §1

[16] = target: Man(a1-2)Man(a1-3)[Man(a1-2)Man(a1-6)]Man(a1-6)[Man(a1-2)Man(a1-2)Man(a1-3)]Man(b1-4)GlcNAc(b1-4)GlcNAc
Procedure, shortened: as §1

[17] = target: Neu5Ac(a2-3)Gal(b1-3)[Neu5Ac(a2-6)]GalNAc
Procedure, shortened: as §1

[18] = target: Neu5Ac(a2-3)Gal(b1-4)GlcNAc(b1-2)Man(a1-3)[Neu5Ac(a2-3)Gal(b1-4)GlcNAc(b1-2)Man(a1-6)]Man(b1-4)GlcNAc(b1-4)GlcNAc
Procedure, shortened: as §1

[19] = target: Neu5Ac(a2-3)Gal(b1-4)GlcNAc(b1-3)Gal(b1-4)GlcNAc(b1-3)Gal(b1-4)GlcNAc
Procedure, shortened: as §1

[20] = target: Neu5Ac(a2-3)Gal(b1-4)[Fuc(a1-3)]GlcNAc
Procedure, shortened: as §1

[21] = target: Neu5Ac(a2-3)Gal(b1-4)[Fuc(a1-3)]GlcNAc(b1-3)Gal(b1-4)GlcNAc
Procedure, shortened: as §1

[22] = target: Neu5Ac(a2-3)Gal(b1-4)[Fuc(a1-3)]GlcNAc(b1-3)Gal(b1-4)[Fuc(a1-3)]GlcNAc(b1-3)Gal(b1-4)[Fuc(a1-3)]GlcNAc
Procedure, shortened: as §1

[23] = target: Neu5Ac(a2-3)Gal6S(b1-4)GlcNAc
Procedure, shortened: as §1

[24] = target: Neu5Ac(a2-3)GalNAc
Procedure, shortened: as §1

[25] = target: Neu5Ac(a2-6)Gal(b1-4)GlcNAc(b1-3)Gal(b1-4)[Fuc(a1-3)]GlcNAc(b1-3)Gal(b1-4)[Fuc(a1-3)]GlcNAc
Procedure, shortened: as §1

[26] = target: Neu5Ac(a2-6)Gal(b1-4)GlcNAc6S
Procedure, shortened: as §1

B1: F4 (Escherichia coli), A0A6L9DDF0 (protein)
chain: MKKTLIALALAASAVSGMAHAWTSGDFNGTVDIGGSIDATNYRQKWEWEVGTGLNGFYNALSELTNNDTKLTITVTGNKPILLGRTKEAFVTPTAGGWGGIPQIAFTDYKGAPVELKNPDGETNKGLAYFVLPMKNADGTEAGSVRVNASYAGAVVEKTSDSSAKLFSAYAGEVIRIFNGGLPVNVTQSELQSGVAAADRTALFGSLGKADLVAQFQAVIPGATVTDGTSSEHCTMRLLASAAYALGIADGQTIEATFNQAVTTSTQWSAPLNVAITYY
glycan array binding signal (z-score) [1]: -0.145 | glycan array binding signal (z-score) [2]: -0.191 | glycan array binding signal (z-score) [3]: -0.144 | glycan array binding signal (z-score) [4]: -0.33 | glycan array binding signal (z-score) [5]: -0.164 | glycan array binding signal (z-score) [6]: -0.128 | glycan array binding signal (z-score) [7]: -0.232 | glycan array binding signal (z-score) [8]: -0.137 | glycan array binding signal (z-score) [9]: -0.276 | glycan array binding signal (z-score) [10]: -0.397 | glycan array binding signal (z-score) [11]: 0.285 | glycan array binding signal (z-score) [12]: -0.213 | glycan array binding signal (z-score) [13]: 1.48 | glycan array binding signal (z-score) [14]: 8.86 | glycan array binding signal (z-score) [15]: 0.052 | glycan array binding signal (z-score) [16]: -0.311 | glycan array binding signal (z-score) [17]: -0.291 | glycan array binding signal (z-score) [18]: -0.209 | glycan array binding signal (z-score) [19]: -0.282 | glycan array binding signal (z-score) [20]: 2.09 | glycan array binding signal (z-score) [21]: -0.176 | glycan array binding signal (z-score) [22]: -0.185 | glycan array binding signal (z-score) [23]: -0.21 | glycan array binding signal (z-score) [24]: -0.397 | glycan array binding signal (z-score) [25]: 2.24 | glycan array binding signal (z-score) [26]: -0.382
